Data published in PubChem BioAssay (NCATS).
Inconclusive results are not listed. Unmarked numbers belong to inactive results. Active and inactive are the calls of the source. The call rests on the fitted dose curve; in most records, active means well fitted curve in the direction sought with a large enough effect; inconclusive means small, poorly fitted or top-dose-only effect, or another doubt; inactive means no such curve, though single readings can be large; an effect the other way counts as inactive or inconclusive. Where a SMILES comes first, the peptide text is derived from it. [ ]: non-standard residue; d: D form. pGlu = O=C1CC[C@@H](C(=O)O)N1

System: not listed separately
Assay: qHTS to identify inhibitors of the type 1 interferon - major histocompatibility complex class I in skeletal muscle: primary screen against the NCATS Pharmaceutical Collection (AID 1347407);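 further: luminescence of HiBiT knocked into endogenous HLA-B as interferon-induced MHC class I level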; further: potency means the concentration at half of the fitted maximal effect; on activity change, negative = inhibition: on the % scale 0 is the no-effect control and ±100 the full control effect
Conditions: human skeletal muscle cells, IFN-b-induced MHC-I HiBiT luminescence, 24 h; series mostly up to 45.9 µM; activity change, negative = inhibition: at the top concentration
Procedure, shortened: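 Luminescence from HiBiT-tagged endogenous HLA-B*08:01 served as the read-out of IFN-beta-induced MHC class I in CRISPR-engineered C25cl48 myoblasts. Cells received 4 ng/ml IFN-beta plus compound (high final 46 uM, […]) for 24 h.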

Structure (SMILES)	activity change, negative = inhibition	Potency
CCCCCC(=O)O[C@]1(C(C)=O)CC[C@H]2[C@@H]3CCC4=CC(=O)CC[C@]4(C)[C@H]3CC[C@@]21C	-5.05%	
CC(=O)N1CCN(c2ccc(O)cc2)CC1	0.587%	
NC(=O)NC1N=C([O][Al])NC1=O (centres undefined)	-6.23%	
Cc1cccc(N(C)C(=S)Oc2ccc3c(c2)C2CCC3C2)c1 (centres undefined)	-12.6%	
COc1ccc(/C(C)=C/C(=O)O)c(OC)c1	24.7%	
NC(=O)C1(N2CCCCC2)CCN(CCCN2c3ccccc3CCc3ccc(Cl)cc32)CC1		23.6 µM (active)
CC(C)(C)NCC(O)COc1ccccc1OCC1CCCO1 (centres undefined)	-12.6%	
COC(=O)c1c(Cl)c(Cl)c(C(=O)OC)c(Cl)c1Cl	-11% [at 92.2 µM]	
COC(=O)c1ccc(NC(C)=O)cc1OC	7.08%	
Cc1nc2n(c(=O)c1CCN1CCC(C(=O)c3ccc(F)cc3)CC1)CCS2	-8.52%	
CCOC(=O)N1CCC(n2c(=O)[nH]c3cc(Cl)ccc32)CC1	1.81%	
O=C1[C@@H]2[C@H]3CC[C@H](C3)[C@@H]2C(=O)N1CCCCN1CCN(c2ncccn2)CC1	0.759%	
Cc1ncc([N+](=O)[O-])n1C	-1.79%	
NS(=O)(=O)c1ccc(N2CCCCS2(=O)=O)cc1	7.53%	
CCCC(CCC)(C(=O)OCC)C(=O)OCC	-1.46%	
CCC(C(=O)OCCN1CCOC(c2ccccc2)C1C)c1ccccc1 (centres undefined)	10.9%	
C=C(C)C(=O)OCC(O)CO (centres undefined)	-15.6%	
CCCCOC(=O)CCCCCCCCC(=O)OCCCC	-4.7%	
O=C(O)[C@@H](O)[C@H](O)[C@H](O)[C@@H](O)C(=O)O	0.84%	
Cc1ccc(C(C)OC(=O)C2(C)CCC(C(=O)O)C2(C)C)cc1 (centres undefined)	-3.06%	
CC(C)(C)C(O)/C=C/c1ccc2c(c1)OCO2 (centres undefined)	-9.23%	
[O-][n+]1cccc(/C(Cl)=N/OC[C@@H](O)CN2CCCCC2)c1	-8.84%	
CCOc1ncc(F)c(=O)[nH]1	6.83%	
CC(NC(CCc1ccccc1)C(=O)O)C(=O)N1C(=O)N(C)CC1C(=O)O (centres undefined)	8.19%	
CN(C)CCN(Cc1ccsc1)c1ccccn1	-11.7%	
CCn1ccc(NS(=O)(=O)c2ccc(N)cc2)nc1=O	-17.3%	

Molecular target: Protein phosphatase 1D (Homo sapiens) (UniProt O15297)
Sequence (O15297 whole entry, looked up): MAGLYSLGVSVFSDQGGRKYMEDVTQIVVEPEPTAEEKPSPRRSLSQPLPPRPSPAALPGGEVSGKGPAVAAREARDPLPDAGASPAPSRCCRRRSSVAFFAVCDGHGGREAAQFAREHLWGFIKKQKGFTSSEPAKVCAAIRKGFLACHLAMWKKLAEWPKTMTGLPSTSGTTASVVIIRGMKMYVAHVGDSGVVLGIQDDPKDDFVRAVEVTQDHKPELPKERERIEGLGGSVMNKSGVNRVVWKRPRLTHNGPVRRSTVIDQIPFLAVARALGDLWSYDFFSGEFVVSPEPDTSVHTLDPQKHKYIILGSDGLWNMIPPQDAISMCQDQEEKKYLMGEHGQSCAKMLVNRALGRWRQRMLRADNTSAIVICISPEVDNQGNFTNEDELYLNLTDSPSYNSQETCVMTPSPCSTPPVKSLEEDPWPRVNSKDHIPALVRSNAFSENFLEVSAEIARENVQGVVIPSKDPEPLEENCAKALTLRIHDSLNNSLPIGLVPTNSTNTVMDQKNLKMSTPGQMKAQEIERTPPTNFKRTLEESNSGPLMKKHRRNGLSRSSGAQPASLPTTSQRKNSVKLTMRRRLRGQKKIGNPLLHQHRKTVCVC
Assay: RapidFire Mass Spectrometry qHTS Assay for Modulators of WT P53-Induced Phosphatase 1 (WIP1) (AID 1347424);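 further: amount of dephosphorylated VEPPL-S-QETFS peptide product formed by WIP1; plate controls were DMSO wells for no effect and GSK830371 inhibitor control at 10 µM for full effect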
Conditions: WIP1 dephosphorylation of phosphopeptide, RapidFire MS; series mostly up to 63 µM; activity change, negative = inhibition: at the top concentration
Procedure, shortened: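 RapidFire mass spectrometry measured dephosphorylated peptide after 5 min room-temperature reaction of 2 uM VEPPL-pS-QETFS with 10 nM WIP1 (50 mM Tris-HCl pH 7.5, 30 mM MgCl2, 0.1 mM EGTA, BSA), following 1 hr compound preincubation; 1 uM isotope-labelled product standard.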

Structure (SMILES)	activity change, negative = inhibition
O=C1NC(c2ccccc2)(c2ccccc2)C(=O)N1COP(=O)(O)O	-4.94%
CC(=O)N[C@@H](CO)C(=O)N[C@@H](CC(=O)O)C(=O)N[C@@H](CCCCN)C(=O)N1CCC[C@H]1C(=O)O (Ac-SDKP-OH)	-8%
Nc1ccc(C(=O)OCC(O)CO)cc1 (centres undefined)	4.63%
Cc1c(F)cc2c(=O)c(C(=O)O)cn3c2c1CCC3C (centres undefined)	-1.06%
CN1CCC(N(Cc2cccs2)c2ccccc2)CC1	16.8%
Cc1nc([N+](=O)[O-])cn1-c1ccc([N+](=O)[O-])cc1	11.1%
CC1CC(=O)NN=C1c1ccc(NCC(C)(C)NCC(O)COc2cc(Cl)ccc2C#N)cc1 (centres undefined)	5.84%
O=C(O)Cn1cnnn1	18.9%
CO[C@@]1(NC(=O)CSC[C@@H](N)C(=O)O)C(=O)N2C(C(=O)O)=C(CSc3nnnn3C)CS[C@@H]21	-3.77%
CCNC(=O)[C@@H]1CCCN1C(=O)[C@H](CCCN=C(N)N)NC(=O)[C@H](CC(C)C)NC(=O)CNC(=O)[C@H](Cc1ccc(O)cc1)NC(=O)[C@H](CO)NC(=O)[C@H](Cc1c[nH]c2ccccc12)NC(=O)[C@H](Cc1cnc[nH]1)NC(=O)[C@@H]1CCC(=O)N1 ([pGlu]HWSYGLRP-NHEt)	-1.35%
CC(C)C(=O)OCc1cccc(OC(=O)[C@@H]2N3C(=O)[C@@H](NC(=O)Cc4ccccc4)[C@H]3SC2(C)C)c1	21.6%
CN(C)CCN1CCN(c2cccc(Cl)c2)C1=O	9.12%
CN=C(N)NC(=O)Nc1c(C)cccc1C	-5.81%
CN1CCCN(C(c2ccccc2)c2ccc(Cl)cc2)CC1 (centres undefined)	26.2%
CCCCCC(=O)O[C@]1(C(C)=O)CC[C@H]2[C@@H]3CCC4=CC(=O)CC[C@]4(C)[C@H]3CC[C@@]21C	59.9%
CC(=O)N1CCN(c2ccc(O)cc2)CC1	-1.63%
NC(=O)NC1N=C([O][Al])NC1=O (centres undefined)	-16.3%
Cc1cccc(N(C)C(=S)Oc2ccc3c(c2)C2CCC3C2)c1 (centres undefined)	5.61%
COc1ccc(/C(C)=C/C(=O)O)c(OC)c1	13.8%
NC(=O)C1(N2CCCCC2)CCN(CCCN2c3ccccc3CCc3ccc(Cl)cc32)CC1	34.3%
CC(C)(C)NCC(O)COc1ccccc1OCC1CCCO1 (centres undefined)	-10.9%
COC(=O)c1c(Cl)c(Cl)c(C(=O)OC)c(Cl)c1Cl	1.73% [at 128 µM]
COC(=O)c1ccc(NC(C)=O)cc1OC	-1.74%
